Compounds without any hit were thinned out: in the full panel of roughly 83,000, 20% have a hit.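 The endpoint reported here, percent growth, reads 100 for growth as untreated, 0 for no net growth and -100 for all cells dead.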 Unmarked numbers belong to inactive results. Calls of active or inactive are those of the source. Rule for the calls: active = growth percent below 10; inactive = the rest.
Experiments:
Assay in all cases: NCI-60 one-dose screen, 48 h (100 = growth as untreated, 0 = no growth, -100 = all killed)
Conditions in all cases: 10 µM unless noted
RPMI-8226 leukemia = test system: RPMI-8226 leukemia
OVCAR-8 ovarian = test system: OVCAR-8 ovarian
OVCAR-5 ovarian = test system: OVCAR-5 ovarian
OVCAR-4 ovarian = test system: OVCAR-4 ovarian
SK-OV-3 ovarian = test system: SK-OV-3 ovarian
IGROV1 ovarian = test system: IGROV1 ovarian
OVCAR-3 ovarian = test system: OVCAR-3 ovarian
HS 578T breast = test system: HS 578T breast
NCI/ADR-RES ovarian = test system: NCI/ADR-RES ovarian
T-47D breast = test system: T-47D breast

Question: Which results are given for COc1cc(OC)c(C2C(Cl)C(=O)N2Nc2ncnc3ccccc23)cc1OC (stereo not given)?
Answer: growth (RPMI-8226 leukemia): 106%; growth (OVCAR-8 ovarian): 104%; growth (OVCAR-5 ovarian): 105%; growth (OVCAR-4 ovarian): 104%; growth (SK-OV-3 ovarian): 113%; growth (IGROV1 ovarian): 83.5%; growth (OVCAR-3 ovarian): 116%; growth (HS 578T breast): 107%; growth (NCI/ADR-RES ovarian): 105%; growth (T-47D breast): 96.1%

Question: How did the growth (RPMI-8226 leukemia) turn out when CCCC(=O)NC(c1cccnc1)c1cc(C)c2cccnc2c1O (stereo not given) was run?
Answer: 53.5%

Question: What about the growth (OVCAR-8 ovarian) of the same molecule?
Answer: 14%

Question: What about the growth (OVCAR-5 ovarian) of the same molecule?
Answer: 53.6%

Question: And the growth (OVCAR-4 ovarian)?
Answer: 29.7%

Question: What about the growth (SK-OV-3 ovarian) of the same molecule?
Answer: 43.4%

Question: And the growth (IGROV1 ovarian)?
Answer: 30.6%

Question: And the growth (OVCAR-3 ovarian)?
Answer: -0.275% (active)

Question: What about the growth (HS 578T breast) of the same molecule?
Answer: 71.8%

Question: And the growth (NCI/ADR-RES ovarian)?
Answer: 23.7%

Question: What about the growth (T-47D breast) of the same molecule?
Answer: 29.7%

Question: How did the growth (RPMI-8226 leukemia) turn out when N/C(=N\c1nc2c(Cl)cc(Cl)cc2s1)C(Cl)(Cl)Cl was run?
Answer: 15.4%

Question: What about the growth (OVCAR-8 ovarian) of the same molecule?
Answer: 68.3%

Question: What about the growth (OVCAR-5 ovarian) of the same molecule?
Answer: 69.5%

Question: And the growth (OVCAR-4 ovarian)?
Answer: 67.9%

Question: What about the growth (SK-OV-3 ovarian) of the same molecule?
Answer: 83.8%

Question: And the growth (IGROV1 ovarian)?
Answer: 57.8%

Question: What about the growth (OVCAR-3 ovarian) of the same molecule?
Answer: -9.72% (active)

Question: And the growth (HS 578T breast)?
Answer: 22.1%

Question: What about the growth (NCI/ADR-RES ovarian) of the same molecule?
Answer: 68.3%

Question: What about the growth (T-47D breast) of the same molecule?
Answer: 32.3%

Question: For Nc1nc(N)c2c(n1)NC(c1ccc(C(F)(F)F)cc1)CC(c1ccc(Nc3nc(NCCO)nc(Nc4ccc(Cl)cc4)n3)cc1)=N2 (stereo not given), which growth (RPMI-8226 leukemia) is on record?
Answer: -36.9% (active)

Question: And the growth (OVCAR-8 ovarian)?
Answer: -26.1% (active)

Question: And the growth (OVCAR-5 ovarian)?
Answer: -88.7% (active)

Question: And the growth (OVCAR-4 ovarian)?
Answer: -9.44% (active)

Question: What about the growth (SK-OV-3 ovarian) of the same molecule?
Answer: -26% (active)

Question: What about the growth (IGROV1 ovarian) of the same molecule?
Answer: -67.7% (active)

Question: What about the growth (OVCAR-3 ovarian) of the same molecule?
Answer: -20.9% (active)

Question: What about the growth (HS 578T breast) of the same molecule?
Answer: -10.5% (active)

Question: What about the growth (NCI/ADR-RES ovarian) of the same molecule?
Answer: -29.3% (active)

Question: And the growth (T-47D breast)?
Answer: 36%

Question: What does the source list for O=C(N/N=C/c1ccc(Br)s1)c1[nH]c2ccc(Br)cc2c1-c1ccccc1?
Answer: growth (RPMI-8226 leukemia): 5.48% (active); growth (OVCAR-8 ovarian): 2.61% (active); growth (OVCAR-5 ovarian): 52%; growth (OVCAR-4 ovarian): 71.1%; growth (SK-OV-3 ovarian): 40.6%; growth (IGROV1 ovarian): 18.1%; growth (OVCAR-3 ovarian): 9.72% (active); growth (HS 578T breast): 23.6%; growth (NCI/ADR-RES ovarian): 16.6%; growth (T-47D breast): 75.7%

Question: What does the source list for CC(=O)Oc1ccccc1C(=O)Nc1cc(C(C)C)ccc1C?
Answer: growth (RPMI-8226 leukemia): 1.78% (active); growth (OVCAR-8 ovarian): 13.8%; growth (OVCAR-5 ovarian): 43.6%; growth (OVCAR-4 ovarian): 16.9%; growth (SK-OV-3 ovarian): 0.738% (active); growth (IGROV1 ovarian): 25.5%; growth (OVCAR-3 ovarian): 6.75% (active); growth (HS 578T breast): 19.7%; growth (NCI/ADR-RES ovarian): 9.16% (active); growth (T-47D breast): 9.13% (active)

Question: Which growth (RPMI-8226 leukemia) does the source give for Clc1ccc2c(NCCCN3CCOCC3)c3oc4ccccc4c3nc2c1 here?
Answer: 23.2%

Question: What about the growth (OVCAR-8 ovarian) of the same molecule?
Answer: 32.5%

Question: What about the growth (OVCAR-5 ovarian) of the same molecule?
Answer: 39.6%

Question: What about the growth (OVCAR-4 ovarian) of the same molecule?
Answer: 64.8%

Question: And the growth (SK-OV-3 ovarian)?
Answer: 97.6%

Question: What about the growth (IGROV1 ovarian) of the same molecule?
Answer: 25.8%

Question: What about the growth (OVCAR-3 ovarian) of the same molecule?
Answer: 74.2%

Question: What about the growth (HS 578T breast) of the same molecule?
Answer: 58.2%

Question: And the growth (NCI/ADR-RES ovarian)?
Answer: 44.2%

Question: What about the growth (T-47D breast) of the same molecule?
Answer: 76.5%

Question: Which growth (RPMI-8226 leukemia) does the source give for Clc1ccc2c(NCCCn3ccnc3)c3oc4ccc(Cl)cc4c3nc2c1 here?
Answer: 82.8%

Question: And the growth (OVCAR-8 ovarian)?
Answer: 71.9%

Question: And the growth (OVCAR-5 ovarian)?
Answer: 86.7%

Question: What about the growth (OVCAR-4 ovarian) of the same molecule?
Answer: 95.7%

Question: And the growth (SK-OV-3 ovarian)?
Answer: 83.4%

Question: What about the growth (IGROV1 ovarian) of the same molecule?
Answer: 58.9%

Question: What about the growth (OVCAR-3 ovarian) of the same molecule?
Answer: 98.8%

Question: And the growth (HS 578T breast)?
Answer: 91.1%

Question: What about the growth (NCI/ADR-RES ovarian) of the same molecule?
Answer: 74.1%

Question: What about the growth (T-47D breast) of the same molecule?
Answer: 78.2%

Question: Which results are given for CC(=NNc1ncnc2ccccc12)c1ccc(S(C)(=O)=O)cc1?
Answer: growth (RPMI-8226 leukemia): 98.6%; growth (OVCAR-8 ovarian): 98.2%; growth (OVCAR-5 ovarian): 111%; growth (OVCAR-4 ovarian): 122%; growth (SK-OV-3 ovarian): 102%; growth (IGROV1 ovarian): 96.5%; growth (OVCAR-3 ovarian): 118%; growth (HS 578T breast): 95.3%; growth (NCI/ADR-RES ovarian): 103%; growth (T-47D breast): 103%

Question: What does the source list for C/C(=N\NC(N)=O)c1c(O)sc(=O)[nH]c1=O?
Answer: growth (RPMI-8226 leukemia): 102%; growth (OVCAR-8 ovarian): 99.9%; growth (OVCAR-5 ovarian): 102%; growth (OVCAR-4 ovarian): 105%; growth (SK-OV-3 ovarian): 115%; growth (IGROV1 ovarian): 99.7%; growth (OVCAR-3 ovarian): 114%; growth (HS 578T breast): 91.4%; growth (NCI/ADR-RES ovarian): 105%; growth (T-47D breast): 105%

Question: For CCOC(=O)c1c(Nc2ccccc2)nn2c(N)c(C#N)c(-c3ccccc3)nc12, which growth (RPMI-8226 leukemia) is on record?
Answer: 68.8%

Question: And the growth (OVCAR-8 ovarian)?
Answer: 94%

Question: And the growth (OVCAR-5 ovarian)?
Answer: 109%

Question: What about the growth (OVCAR-4 ovarian) of the same molecule?
Answer: 82.5%

Question: And the growth (SK-OV-3 ovarian)?
Answer: 108%

Question: And the growth (IGROV1 ovarian)?
Answer: 90.2%

Question: What about the growth (OVCAR-3 ovarian) of the same molecule?
Answer: 94.5%

Question: And the growth (HS 578T breast)?
Answer: 75.2%

Question: What about the growth (NCI/ADR-RES ovarian) of the same molecule?
Answer: 88.7%

Question: And the growth (T-47D breast)?
Answer: 55.5%

Question: For CS(=O)(=O)Nc1ccc(-c2nn(-c3ccc(S(C)(=O)=O)cc3)cc2/C=C/C(=O)c2ccc(NC(=O)CO[N+](=O)[O-])cc2)cc1, which growth (RPMI-8226 leukemia) is on record?
Answer: 111%

Question: What about the growth (OVCAR-8 ovarian) of the same molecule?
Answer: 101%

Question: And the growth (OVCAR-5 ovarian)?
Answer: 103%

Question: And the growth (OVCAR-4 ovarian)?
Answer: 106%

Question: And the growth (SK-OV-3 ovarian)?
Answer: 99.7%

Question: And the growth (IGROV1 ovarian)?
Answer: 105%

Question: And the growth (OVCAR-3 ovarian)?
Answer: 116%

Question: And the growth (HS 578T breast)?
Answer: 122%

Question: What about the growth (NCI/ADR-RES ovarian) of the same molecule?
Answer: 97.3%

Question: What about the growth (T-47D breast) of the same molecule?
Answer: 102%

Reference: PubChem BioAssay (NCI)
